From PubChem
An excerpt weighted towards active compounds, which were near 14% of everything screened.
HSD17B inhib: qHTS Assay for Inhibitors of HSD17B4, hydroxysteroid (17-beta) dehydrogenase 4. 75,000 compounds, 7.6% hits. AID 893, 2007. Potency, µM (doses to about 57.1 µM), without a hit: at the top dose activity change, negative = inhibition, actives largely listed as inhibitors. recombinant HSD17B10, NADH fluorescence kinetic. 3-hydroxyacyl-CoA dehydrogenase type-2 (Homo sapiens), Q99714;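 note: the protocol describes HADH2 (HSD17B10) and not the HSD17B4 of the title; potency is the fitted concentration of half-maximal effect; % is set by controls: 0 for no effect and ±100 for the full control effect; nearly all actives have a fitted effect of over 70% in size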
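His-tagged E. coli-expressed HADH2 at 20 nM in 100 mM Tris-HCl pH 9.0 with 0.01 % Tween-20, preincubated 15 min with compound at room temperature. Reaction with 1 mM NAD+ and 90 uM beta-hydroxybutyryl coenzyme A; NADH fluorescence (360/450 nm) read kinetically over 4 min, last minus first point.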
4-MU autofl: qHTS Assay for Spectroscopic Profiling in 4-MU Spectral Region; 59,000 compounds, 11% hits; max dye-equivalent concentration, M; AID 589, 2007; compound autofluorescence, 340/450 nm, 4-MU equivalents; stronger effect = higher value; in the data active = max dye-equivalent concentration above about 10 nM; inconclusive = mostly about 1.1 nM to 9.6 nM
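Compounds in 100 mM Tris, pH 8.0, sat 15 min at room temperature before fluorescence was read at 340 nm excitation/450 nm emission; a per-plate six-point 4-MU standard curve converted signals to dye-equivalent concentration at each compound concentration.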
AID923: qHTS Assay for Allosteric/Competitive Inhibitors of Caspase-1: Spectroscopic Profiling in AFC Spectral Region; Potency, µM (top dose mostly 57.5 µM), for the others: at the top dose fluorescence increase, actives largely listed as activators; AID 923, 2007; compound fluorescence, AFC spectral region (405/520 nm); 75,000 compounds, 1.1% hits; note: potency is the fitted concentration of half-maximal effect; 0% is about no effect
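Titrations up to 57 uM read every 20 sec for 3 min (405/520 nm) with 50 nM caspase 1 and 5 uM Ac-WEHD-AFC, pH 7.5 HEPES buffer. Fluorescence-vs-time intercept gave baseline, scaled against on-plate AFC standard.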
HADH2 inh: qHTS Assay for Inhibitors of HADH2 (Hydroxyacyl-Coenzyme A Dehydrogenase, Type II) | recombinant HADH2, NADH fluorescence, beta-hydroxybutyryl-CoA | 73,000 compounds, 3.4% hits | AID 886, 2007 | Potency, µM (highest dose often 57.1 µM), for the others: at the highest dose activity change, negative = inhibition, actives largely listed as inhibitors | 3-hydroxyacyl-CoA dehydrogenase type-2 (Homo sapiens), Q99714; note: potency is the fitted concentration of half-maximal effect; % is set by controls: 0 for no effect and ±100 for the full control effect; nearly all actives have a fitted effect of over 60% in size
Target sequence (Q99714 whole entry, looked up, one chain of several): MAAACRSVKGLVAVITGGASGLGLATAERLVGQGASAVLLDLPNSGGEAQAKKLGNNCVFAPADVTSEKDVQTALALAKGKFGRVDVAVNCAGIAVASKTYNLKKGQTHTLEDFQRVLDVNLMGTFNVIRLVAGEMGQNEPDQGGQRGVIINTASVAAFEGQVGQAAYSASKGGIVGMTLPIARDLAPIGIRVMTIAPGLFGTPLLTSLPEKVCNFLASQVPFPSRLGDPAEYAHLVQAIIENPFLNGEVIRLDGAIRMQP
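E. coli-expressed His-tagged HADH2 tested at 20 nM in alkaline Tris buffer (pH 9.0); oxidation of 90 uM beta-hydroxybutyryl-CoA with 1 mM NAD+ tracked fluorimetrically for 4 min.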
CRE-bla Fsk: Cell signaling CRE-BLA (Fsk stim); CHO CRE-bla reporter (cAMP response element driving beta-lactamase), forskolin EC10, beta-lactamase ratio; Potency, µM (top dose mostly 38.2 µM), without a hit: top-dose activity change, negative = inhibition, actives largely listed as activators; 71,000 compounds, 2.5% hits; active = well fitted activation curve with a large enough effect in the signal ratio, with a control signal flat, not every such curve was filed as active; inconclusive = small, poorly fitted or top-dose-only effect, or effect the other way, or a change in a side signal; the % refers to the signal ratio; note: potency is the fitted concentration of half-maximal effect; % of control where 0% means no effect
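Modulation of forskolin-driven signalling is measured in CHO cells carrying a CRE-controlled beta-lactamase reporter. Cells are stimulated with EC10 NKH 477 in the presence of titrated compound for 3 h at 37 °C, then loaded with CCF4 for 2 h at room temperature.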
A350 autofl: qHTS Assay for Spectroscopic Profiling in A350 Spectral Region; Compound autofluorescence, 340/450 nm, Alexa 350 dye-equivalents; stronger effect = higher value; max dye-equivalent concentration, M; 59,000 compounds, 11% hits; in the data active = max dye-equivalent concentration above about 10 nM; inconclusive = mostly about 1.1 nM to 9.6 nM
An asterisk follows results filed as active; [ ] = remark or other dose. Unless noted, calls come from the whole dose curve; as a rule, active = well fitted curve in the direction sought with a large enough effect; inconclusive = small, poorly fitted or top-dose-only effect, or another doubt; inactive = no such curve, though single readings can be large; an effect the other way counts as inactive or inconclusive.

`O=C(Nc1ccccc1)c1cc(N2CCOCC2)nc2ccccc12` gave 4-MU autofl 8.55e-08M* and A350 autofl 1.19e-07M*.
Screening O=S(=O)(NCc1ccccn1)c1cccc2cccnc12 returned HSD17B inhib -3.2%, AID923 -0.6%, HADH2 inh -0.3% and CRE-bla Fsk -4.0%.
For COc1ccccc1CN1CCCC2(CCN(S(=O)(=O)c3ccccc3)CC2)C1 the results were HSD17B inhib -6.4%, 4-MU autofl inactive, AID923 0.3%, HADH2 inh 15.5%, CRE-bla Fsk -1.3% and A350 autofl inactive.
c1ccc2c(c1)CCN(Cc1nnnn1Cc1ccc3c(c1)OCO3)C2 was read as HSD17B inhib -7.1%, 4-MU autofl inactive, AID923 -1.6%, HADH2 inh 6.0%, CRE-bla Fsk -18.8% and A350 autofl inactive.
`N=C(N)S[C@H]1c2ccccc2-c2cc([N+](=O)[O-])ccc21` gave HSD17B inhib -3.4%[11.4 µM], 4-MU autofl 1.25e-08M*, AID923 -2.3%[11.5 µM], HADH2 inh -13.0%[11.4 µM], CRE-bla Fsk 0.1%[7.6 µM] and A350 autofl 1.4e-08M*.
`CCc1ccc2oc(-c3cccc(NC(=O)c4cccnc4)c3)nc2c1` gave HSD17B inhib -5.3%, 4-MU autofl inactive, AID923 -1.9%, HADH2 inh 13.0%, CRE-bla Fsk -6.6% and A350 autofl inactive.
`CC(=O)c1cccc(NC(=O)c2cc3nc(C)cc(C)n3n2)c1` gave HSD17B inhib 31.6µM*, 4-MU autofl inactive, AID923 0.0%, HADH2 inh inconclusive, CRE-bla Fsk inconclusive and A350 autofl inconclusive.
Clc1ccc2nc(N3CCN(c4ccccc4)CC3)sc2c1 was read as HSD17B inhib 17.4%, 4-MU autofl inactive, AID923 -0.3%, HADH2 inh 14.8%, CRE-bla Fsk -3.3% and A350 autofl inactive.
CCOC(=O)c1cnc2c(C)c(Cl)ccc2c1N1CCOCC1 was read as HSD17B inhib 11.4%, AID923 -1.4%, HADH2 inh 3.0% and CRE-bla Fsk inconclusive.
Screening OCCOCCNc1ncnc2c1cnn2-c1ccc(Cl)cc1 returned 4-MU autofl 1.36e-08M* and A350 autofl inconclusive.
O=C(NC1=NCCS1)c1ccc(-c2ccc(Cl)cc2)o1 was read as HSD17B inhib 31.6µM*, 4-MU autofl 4.39e-07M*, AID923 -1.2%, HADH2 inh 31.6µM*, CRE-bla Fsk 13.7% and A350 autofl 4.64e-07M*.
Screening CC1CCC2C(=O)N3C(CCC(C)[C@@H]3c3ccc(Br)cc3)C(=O)N2C1c1ccc(Br)cc1 (stereo not given in full) returned HSD17B inhib 2.9%[11.4 µM], AID923 -2.5%[11.5 µM] and HADH2 inh 8.2%[11.4 µM].
Cc1cc(=O)oc2cc(OCC(=O)N3CCc4ccccc4C3)ccc12 was read as HSD17B inhib 25.1µM*, 4-MU autofl 7.57e-08M*, AID923 0.5%, HADH2 inh inconclusive, CRE-bla Fsk 1.7% and A350 autofl 7.36e-08M*.
For Cc1ccc(C2=CSC3=NCCN23)c(C)c1 the results were HSD17B inhib 31.6µM*, 4-MU autofl inactive, AID923 0.1%, HADH2 inh 104.0%, CRE-bla Fsk inconclusive and A350 autofl inactive.
Screening O=C(Nc1ccc2oc(-c3ccncc3)nc2c1)c1c(F)c(F)c(F)c(F)c1F returned HSD17B inhib inconclusive, 4-MU autofl 4.08e-08M*, AID923 -2.7%, HADH2 inh inconclusive, CRE-bla Fsk 2.7% and A350 autofl 4.27e-08M*.
`COc1ccc(OC)c(-c2c[n+](=O)c3c(n2[O-])CCCC3)c1` gave HSD17B inhib 3.6%, 4-MU autofl inactive, AID923 1.4%, HADH2 inh -1.2%, CRE-bla Fsk inconclusive and A350 autofl inconclusive.
Screening CCCn1c(C)nc2c(NCCCN3CCCCC3C)nc(C)nc21 (stereo not given) returned HSD17B inhib 2.8%, AID923 -0.6%, HADH2 inh 5.3% and CRE-bla Fsk 4.3%.
CCN(CCCn1c(SCC#N)nc2ccccc2c1=O)c1ccccc1 was read as HSD17B inhib -4.4%, 4-MU autofl inactive, AID923 0.9%, HADH2 inh -2.5%, CRE-bla Fsk 2.51µM* and A350 autofl inactive.
Screening COc1ccc2c(c1)n([O-])c1c([n+]2=O)CCC1 returned 4-MU autofl 1.41e-07M* and A350 autofl 1.6e-07M*.
Screening Nc1nc(=O)n(C2OC(CO)C(O)C2O)cc1Cl (stereo not given) returned HSD17B inhib 1.2% and AID923 0.1%.
Screening COc1ccc(NCc2c(O)ccc3ccccc23)cc1 returned HSD17B inhib inconclusive, 4-MU autofl inconclusive, AID923 -3.1%[11.5 µM], HADH2 inh 3.16µM*, CRE-bla Fsk -9.7%[7.6 µM] and A350 autofl 1.25e-08M*.
COc1cc(C(=O)OCn2nnc3ccccc3c2=O)cc(OC)c1OC was read as HSD17B inhib 5.1%, 4-MU autofl inactive, AID923 -1.3%, HADH2 inh 3.0%, CRE-bla Fsk 6.31µM* and A350 autofl inactive.
For COc1ccc(C)cc1NC(=O)CSc1nnc(-c2ccc(Br)cc2)o1 the results were HSD17B inhib -5.0%, 4-MU autofl inactive, AID923 0.3%, HADH2 inh 27.1%, CRE-bla Fsk 3.4% and A350 autofl inactive.
For CCOC(=O)N1CCN(C(=O)c2ccc3c(=O)n(CCc4ccccc4)c(=O)[nH]c3c2)CC1 the results were HSD17B inhib 12.6µM*, 4-MU autofl inactive, AID923 0.0%, HADH2 inh 3.4%, CRE-bla Fsk -3.7% and A350 autofl inconclusive.
